Source: PubChem BioAssay (NCATS)
Results filed as inconclusive are left out. A call without a number means that no potency is given here. Activity calls are given as the source filed them. The call rests on the fitted dose curve; in most records, active means well fitted cell-killing curve with a large enough effect; inconclusive means small, poorly fitted or top-dose-only effect, or effect the other way; inactive means no such curve, though single readings can be large or run the other way. Non-standard residues stand in square brackets, D forms with d. Residues, ends and D or L forms follow the SMILES beside them. Peptide text beside a SMILES is read from it. *: point of attachment. Sta = CC(C)C[C@H](N)[C@@H](O)CC(=O)O; Isovaleryl = CC(C)CC(=O)*

Assay: Quantitative High-Throughput drug screen in 47 multiple myeloma cell lines against the NCATS MIPE library collection: XG6_PLB cell viability assay (AID 1919865); further: nearly all actives have a fitted effect of over 40% in size
Conditions: XG6 myeloma viability, CellTiter-Glo ATP luminescence, 48 h; series mostly up to 45.8 µM
Method in brief: (§1)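 Plated at 500 cells per well, myeloma lines received MIPE 4.0 compounds by pin tool. Following 48 h culture at 37 °C, CellTiter-Glo luminescence gave viability relative to DMSO and media-only controls.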
Potency means the concentration at half of the fitted maximal effect.

SMILES	Potency
CC(=O)NC[C@H]1CN(c2ccc(N3CCOCC3)c(F)c2)C(=O)O1	inactive
Cc1ccc(NC(=O)c2ccc(CN3CCN(C)CC3)cc2)cc1Nc1nccc(-c2cccnc2)n1	33.2 µM (active)
O=C(O)c1cn(-c2ccc(F)cc2)c2cc(N3CCNCC3)c(F)cc2c1=O	inactive
C[C@H](Cn1cnc2c(N)ncnc21)OCP(=O)(O)O	inactive
CCCCCCCCCCCCCCCCCCCCCCO	inactive
CCc1nc(N)nc(N)c1-c1ccc(Cl)cc1	inactive
CC(C)c1nc(CN(C)C(=O)N[C@H](C(=O)N[C@@H](Cc2ccccc2)C[C@H](O)[C@H](Cc2ccccc2)NC(=O)OCc2cncs2)C(C)C)cs1	inactive
CC1(C)CCC(C)(C)c2cc(NC(=O)c3ccc(C(=O)O)cc3)ccc21	5.26 µM (active)
O=c1oc2cc(O)ccc2s1	inactive

Assay: Quantitative High-Throughput drug screen in 47 multiple myeloma cell lines against the NCATS MIPE library collection: XG1_PLB cell viability assay (AID 1919866); further: nearly all actives have a fitted effect of over 35% in size
Conditions: CellTiter-Glo ATP, 48 h; series mostly up to 45.8 µM
Method in brief: as §1

SMILES	Potency
c1cnc2cc3c(cc2n1)C1CNCC3C1	inactive
CC1(C)C(=O)N(CCN2CCC(C(=O)c3ccc(F)cc3)CC2)c2ccccc21	14.8 µM (active)
COC(=O)[C@H](Cc1ccccc1)NC(=O)[C@@H](N)CC(=O)O (H-Asp-Phe-OMe)	inactive
O=c1ccc2ccc(O)c(O)c2o1	4.18 µM (active)
CS(=O)(=O)OCCCCOS(C)(=O)=O	inactive
O=C(NCCO[N+](=O)[O-])c1cccnc1	inactive
Cc1ccc(Nc2nccc(N(C)c3ccc4c(C)n(C)nc4c3)n2)cc1S(N)(=O)=O	9.35 µM (active)
C[Se]CCC(N)C(=O)O (stereo unspecified)	inactive
NS(=O)(=O)c1cc(C(=O)O)c(NCc2ccco2)cc1Cl	inactive
Cc1cc(=O)c2c(O)c3c(O)cc(=O)c4c3c3c(cc(O)c1c23)C(C)(C)C=4O	1.05 µM (active)
COc1cc2c(cc1OC)C1CC(=O)C(CC(C)C)CN1CC2 (stereo unspecified)	inactive
CN1C(C(=O)Nc2ccccn2)=C(O)c2sccc2S1(=O)=O	inactive
CC(C)CC(=O)N[C@H](C(=O)N[C@H](C(=O)N[C@@H](CC(C)C)[C@@H](O)CC(=O)N[C@@H](C)C(=O)N[C@@H](CC(C)C)[C@@H](O)CC(=O)O)C(C)C)C(C)C (Isovaleryl-VV[Sta]A[Sta]-OH)	16.6 µM (active)
CN(C)[C@@H](CCOc1cccc2ccccc12)c1ccccc1	16.6 µM (active)
CC(=O)NC[C@H]1CN(c2ccc(N3CCOCC3)c(F)c2)C(=O)O1	inactive
O=C(O)c1cn(-c2ccc(F)cc2)c2cc(N3CCNCC3)c(F)cc2c1=O	inactive
C[C@H](Cn1cnc2c(N)ncnc21)OCP(=O)(O)O	inactive
CCCCCCCCCCCCCCCCCCCCCCO	inactive
CCc1nc(N)nc(N)c1-c1ccc(Cl)cc1	3.72 µM (active)
O=C1c2c(O)cc(O)cc2OC(c2ccc(O)c(O)c2)C1O (stereo unspecified)	inactive
CC(C)c1nc(CN(C)C(=O)N[C@H](C(=O)N[C@@H](Cc2ccccc2)C[C@H](O)[C@H](Cc2ccccc2)NC(=O)OCc2cncs2)C(C)C)cs1	inactive
CC(C)c1ccc2c(c1)c(SC(C)(C)C)c(CC(C)(C)C(=O)O)n2Cc1ccc(Cl)cc1	23.5 µM (active)
CC(=O)N1CCN(c2ccc(OC[C@H]3CO[C@](Cn4ccnc4)(c4ccc(Cl)cc4Cl)O3)cc2)CC1	13.2 µM (active)
CC1(C)CCC(C)(C)c2cc(NC(=O)c3ccc(C(=O)O)cc3)ccc21	3.72 µM (active)
Cc1cccc(C)c1OCC(=O)N[C@@H](Cc1ccccc1)[C@@H](O)C[C@H](Cc1ccccc1)NC(=O)[C@H](C(C)C)N1CCCNC1=O	20.9 µM (active)
CCC1=C(C)CN(C(=O)NCCc2ccc(S(=O)(=O)NC(=O)NC3CCC(C)CC3)cc2)C1=O (stereo unspecified)	inactive
O=c1oc2cc(O)ccc2s1	inactive
